Screening data: PubChem, National Center for Advancing Translational Sciences (NCATS)
DRD3 antagonist = D3 dopamine receptor (human) antagonism. P35462. D3R cells, DiscoveRx beta-arrestin luminescence, antagonist mode; stronger effect = lower value. max response, negative = inhibition, %. 360,000 compounds, 2.5% hits. AID 652054; in the data active means max response below about -50%; inconclusive means no clear call, values can overlap the other calls; further: on the % scale 0 is the no-effect control and ±100 the full control effect
Target sequence (P35462 whole entry, looked up): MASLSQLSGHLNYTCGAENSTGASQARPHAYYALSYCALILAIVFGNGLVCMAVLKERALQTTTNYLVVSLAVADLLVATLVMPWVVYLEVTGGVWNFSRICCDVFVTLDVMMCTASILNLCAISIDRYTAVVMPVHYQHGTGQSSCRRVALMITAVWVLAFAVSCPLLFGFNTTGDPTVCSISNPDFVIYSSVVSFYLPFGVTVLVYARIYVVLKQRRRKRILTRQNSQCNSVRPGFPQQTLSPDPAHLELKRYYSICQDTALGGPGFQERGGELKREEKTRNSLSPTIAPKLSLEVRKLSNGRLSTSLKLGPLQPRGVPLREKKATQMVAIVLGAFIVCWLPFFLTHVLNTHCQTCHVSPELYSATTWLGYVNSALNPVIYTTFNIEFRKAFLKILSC
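Cells plated overnight at 1500 cells/well, then exposed to library compounds with dopamine controls for 90 minutes at 37 degrees C. DiscoveRx reagent added for 30–60 minutes at room temperature; luminescence read, quantitative HTS format.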
GLP-1R agonist = GLP-1 receptor (human) agonism; P43220; HEK293 GLP-1R CRE-luciferase, luminescence, 4-6 h; cells express a hypersensitive GLP-1R form; Potency, µM (doses to about 45.6 µM), without a hit: top-dose activation, usual class: activators; 380,000 compounds, 0.007% hits; AID 624172; further: potency means the concentration at half of the fitted maximal effect; % of control where 0% means no effect
GLP-1R inv ag = inverse agonists of human GLP-1 receptor. HEK293 GLP-1R CRE-luciferase, luminescence, 24 h; GLP-1R form is constitutively active. Potency, µM (series often up to 38.3 µM), for inactives: top-dose activity change, negative = inhibition, most hits filed as inhibitors. 410,000 compounds, 1.6% hits; further: potency means the concentration at half of the fitted maximal effect; on the % scale 0 is the no-effect control and ±100 the full control effect; nearly all actives have a fitted effect of over 55% in size
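Stable HEK293 clone (constitutively active GLP-1R + cAMP-response luciferase); 200 cells/uL plated, 12 h pre-culture, compound 24 hr, 37 deg C/5% CO2; detection reagent 12 min RT; luminescence.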
DRD3 agonist = D3 dopamine receptor (human) agonism | 410,000 compounds, 0.58% hits | max activation, % | D3R DiscoveRx beta-arrestin cells, luminescence, 90 min | AID 652048; in the data active means max activation above about 30%; further: 0% is about no effect
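Agonist mode: compounds and dopamine controls were applied to plated cells for 90 min at 37 degrees C after an overnight attachment at 1500 cells/well. Luminescent read-out followed 30 - 60 minutes at room temperature with DiscoveRx detection reagent.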
Active calls of the source: *. This is a sample that favours compounds with a hit; in the whole collection about 4.3% have one here. Unless noted, the call rests on the fitted dose curve; in most records, active means well fitted curve in the direction sought with a large enough effect; inconclusive means small, poorly fitted or top-dose-only effect, or another doubt; inactive means no such curve, though single readings can be large; an effect the other way counts as inactive or inconclusive.

Screening CCN1CCC[C@H]1CNC(=O)c1c(O)c(Cl)cc(Cl)c1OC returned DRD3 antagonist -117*, GLP-1R agonist 7%, GLP-1R inv ag 10% and DRD3 agonist -94.
`CCOC(=O)c1cccc(NC(=O)CC2C(=O)N(c3ccc(C)cc3)C(=O)N2Cc2cccc(OC)c2)c1` (stereo not given) gave GLP-1R inv ag inconclusive and DRD3 agonist 23.
For COc1ccc(CCn2c3c(c(=O)[nH]c2=O)C(NC(=O)c2ccccc2)(C(F)(F)F)C(=O)N3)cc1OC (stereo not given) the results were GLP-1R inv ag 12% and DRD3 agonist 3.
`CC(C)NC(=O)c1cc(C2CCCCN2C(=O)c2ccc(C(C)C)cc2)on1` (stereo not given) gave DRD3 antagonist 0, GLP-1R agonist 3%, GLP-1R inv ag inconclusive and DRD3 agonist -3.
Screening CSc1nsc(/C=C/Nc2ccc(F)cc2)c1C#N returned DRD3 antagonist -2, GLP-1R agonist 1%, GLP-1R inv ag 10% and DRD3 agonist 3.
`CC(=O)C1CCC2C3CC(C)=C4CC(O)CCC4(C)C3CCC12C` (stereo not given) gave DRD3 antagonist -5, GLP-1R agonist 15%, GLP-1R inv ag 141% and DRD3 agonist 65*.
CN1Cc2cccc3c2C(Cc2ccccc2S3)C1 (stereo not given) was read as DRD3 antagonist -64*, GLP-1R agonist 17%, GLP-1R inv ag inconclusive and DRD3 agonist -9.
For O=C(c1ccc(F)cc1)C1CCN(Cc2ccc(F)cc2)CC1 the results were DRD3 antagonist -88*, GLP-1R agonist 14%, GLP-1R inv ag inconclusive and DRD3 agonist -22.
`OCC1(Cc2ccccc2)CCCN(Cc2c[nH]c3ccccc23)C1` (stereo not given) gave DRD3 antagonist -57*, GLP-1R agonist 4%, GLP-1R inv ag inconclusive and DRD3 agonist -30.
CCOc1ccc(C(C(=O)NCC2CCCO2)N(C(=O)c2snc(C(N)=O)c2N)c2ccc(F)cc2)cc1 (stereo not given) was read as DRD3 antagonist 0, GLP-1R agonist 3%, GLP-1R inv ag -24% and DRD3 agonist 0.
For c1ccc(N2CCN(c3nc(-c4ccccn4)nc4ccccc34)CC2)cc1 the results were DRD3 antagonist -82*, GLP-1R agonist -1%, GLP-1R inv ag inconclusive and DRD3 agonist -11.
CC(C)N1CC(C(=O)Nc2ccc(Cl)c(Cl)c2)CC1=O (stereo not given) was read as DRD3 antagonist -24, GLP-1R agonist 4%, GLP-1R inv ag inconclusive and DRD3 agonist 72*.
For COc1ccc(CNCc2c(C(=O)O)c(C)n(Cc3ccccc3C)c2C)cc1OC the results were GLP-1R inv ag 10% and DRD3 agonist 9.
`CCOC(=O)C(C)Sc1ccc2nnc(-c3ccc(F)cc3)n2n1` (stereo not given) gave DRD3 antagonist 15, GLP-1R agonist 3%, GLP-1R inv ag 7% and DRD3 agonist 35*.
`CC1CCCN(CC(=O)Nc2ccc(S(=O)(=O)N3CCCCC3)cc2)C1` (stereo not given) gave DRD3 antagonist -26, GLP-1R agonist -2%, GLP-1R inv ag -1% and DRD3 agonist -12.
`CC(C)Oc1cccc(NC(=O)C2(C)CCCN(C)C2)c1` (stereo not given) gave DRD3 antagonist -2, GLP-1R agonist 22%, GLP-1R inv ag -14% and DRD3 agonist 6.
`C=CCNC(=O)c1c(CSc2ccc(Cl)cc2)noc1C(=O)NCCC` gave DRD3 antagonist 25, GLP-1R agonist 15%, GLP-1R inv ag inconclusive and DRD3 agonist 2.
`CC1=NC(=O)C(N=Nc2ccccc2C(=O)O)N1c1ccccc1` (stereo not given) gave DRD3 antagonist 51, GLP-1R agonist 1%, GLP-1R inv ag 49% and DRD3 agonist 32*.
COc1ccc(N2CCN(c3nc4cc(C)ccc4cc3C=O)CC2)cc1 was read as DRD3 antagonist -2, GLP-1R agonist 10%, GLP-1R inv ag 1% and DRD3 agonist 31*.
Screening O=C(NCCS(=O)(=O)N1CCN(c2ccc(F)cc2)CC1)c1cccc(C(F)(F)F)c1 returned GLP-1R inv ag inconclusive and DRD3 agonist 6.
`O=c1oc(-c2cccs2)nc2c1cnn2-c1ccccc1` gave DRD3 antagonist -56*, GLP-1R agonist -2%, GLP-1R inv ag -7% and DRD3 agonist 0.
`CCOC(=O)c1sc2ccccc2c1OC(=O)c1ccc(C)cc1` gave DRD3 antagonist 43, GLP-1R agonist 7%, GLP-1R inv ag 19% and DRD3 agonist 35*.
Cc1ccc(CCNC(=O)c2oc(=O)c3ccccc3c2-c2ccc(C)cc2)cc1 was read as GLP-1R agonist -2%, GLP-1R inv ag inconclusive and DRD3 agonist 3.
`CN1CCN(CCC(=O)N2c3ccccc3Sc3ccc(Cl)cc32)CC1` gave DRD3 antagonist -51*, GLP-1R agonist 3%, GLP-1R inv ag inconclusive and DRD3 agonist -13.
Screening CC(C)CCN1CCC(CN2C(=O)C(=O)NC[C@@H]2Cc2ccccc2)CC1 returned DRD3 antagonist 9, GLP-1R agonist 10%, GLP-1R inv ag 5% and DRD3 agonist -6.
For COc1ccc(S[C@@H](CCN2CC[C@H](NC(=O)OCc3ccccc3)CCC2=O)c2ccccc2)cc1 the results were DRD3 antagonist 0, GLP-1R agonist -3%, GLP-1R inv ag 3.2µM* and DRD3 agonist -28.
Screening COc1cc(/C=C2/C(=O)NN(c3ccc(Cl)cc3)C2=O)cc(OC)c1O returned DRD3 antagonist 16, GLP-1R agonist -6%, GLP-1R inv ag 4µM* and DRD3 agonist 1.
Screening CCCC(C)NC(=O)COC(=O)c1cc(Br)c(Br)s1 (stereo not given) returned DRD3 antagonist -4, GLP-1R agonist 5%, GLP-1R inv ag 3% and DRD3 agonist 2.
For Cc1oc(-c2ccc(Cl)cc2)nc1CSCC(=O)NC1CCN(Cc2ccccc2)CC1 the results were DRD3 antagonist -76*, GLP-1R agonist 2%, GLP-1R inv ag inconclusive and DRD3 agonist -30.
Cc1ccc(-n2nc3c(N4CCC(C(=O)NC5CCC(C)CC5)CC4)nnc(C)c3c2C)cc1 (stereo not given) was read as GLP-1R inv ag -24% and DRD3 agonist -5.
`CO[C@@H]1[C@H](OC(=O)/C=C/C=C/C=C/C=C/C(=O)O)CC[C@]2(CO2)[C@H]1[C@@]1(C)O[C@@H]1CC=C(C)C` gave DRD3 agonist -15.
For CCOC(=O)C(=CNc1cc(Cl)c(-c2ccco2)c(Cl)c1)C(=O)OCC the results were DRD3 antagonist 1, GLP-1R agonist 12%, GLP-1R inv ag 10µM* and DRD3 agonist 1.
`Cc1ccc(CNC(=O)CCCN2C(=O)COc3ccc(C)cc32)cc1` gave GLP-1R inv ag -12% and DRD3 agonist 2.
Screening CCOC(=O)c1cnc2ccc(OCC)cc2c1N1CCN(c2ccccc2)CC1 returned DRD3 antagonist -65*, GLP-1R agonist 0%, GLP-1R inv ag 8.9µM* and DRD3 agonist -1.
